Reference: publication PMC5540273 (PLoS ONE, 2017)

These molecules were tested on MARK2. Conditions: concentration: 1 μM, replicates: in singlicate; n = 1.
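Also: KINOMEscan kinase panel screen.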

| SMILES | %Inh [%] |
| --- | --- |
| COc1cccc(C2=C(Nc3ccc(Cl)c(C(=O)O)c3)C(=O)NC2=O)c1 [SB-390769] | 0 |
| COc1ccc(Nc2nccc(NCCNC(=O)c3cc4ccccc4s3)n2)cc1 [GSK1379896] | 0 |
| COc1ccc(CNC(=O)NC2CCN(c3ccnc(Nc4ccc(F)cc4)n3)CC2)cc1 [GSK1379788] | 0 |

The molecules below were run on MARK3. Conditions: concentration: 1 μM, replicates: in singlicate; n = 1.

| SMILES | %Inh [%] |
| --- | --- |
| CC(C)(C)c1ccc2nccc(Nc3cccc(O)c3)c2c1 [GW856795] | 27 |
| COc1cc2c(cc1OCCN1CCNCC1)ncc1c3ccc(C#N)cc3[nH]c21 | 0 |
| COc1cc(Nc2nccc(-c3c(-c4cccc(NC(=O)c5c(F)cccc5F)c4)nn4ccccc34)n2)cc(OC)c1OC [GSK323521] | 51 |
| Cc1ccc(S(=O)(=O)Nc2ccc(Nc3nccc(Nc4cccc5[nH]ncc45)n3)cc2)cc1 [GSK581271] | 0 |
| CCc1ccc(-c2ccc3c(c2)-c2c(cnn2C)S(=O)(=O)N3C)cc1 | 3 |
| O=C(Nc1cccc(-c2nn3ncccc3c2-c2ccnc(Nc3ccccc3)n2)c1)c1c(F)cccc1F [GSK198271] | 0 |
| Fc1ccc(-c2ncn(C3CCNCC3)c2-c2ccnc(Oc3ccc(-c4ccccc4)cc3)n2)cc1 [SB-245391] | 23 |
| CN(c1ccc(NC(=O)Nc2cc(C(F)(F)F)ccc2F)cc1)c1ccnc(Nc2ccc(S(N)(=O)=O)cc2)n1 [GW809893] | 2 |
| CC(=O)Nc1nc2cnc(Nc3cc(NC(=O)c4cccc(C5(C#N)CC5)c4Cl)ccc3C)nc2s1 | 0 |
